Data on eight compounds can be found in PubChem BioAssay (Tox21).

Test [1] concerns the target Thyrotropin receptor (Homo sapiens) (UniProt P16473). Kind of test: qHTS assay to identify small molecule agonists of the thyroid stimulating hormone receptor (TSHR) signaling pathway (AID 1224843; calls by dose curve; note: nearly all actives have a fitted effect of over 45% in size). Put shortly: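 Using 15 concentrations per compound in triplicate, cAMP production was monitored in TSHR-HEK293 cells after 30 min compound incubation at RT; HTRF reagents followed, with fluorescence intensity recorded after 1 h.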

Test [2] can be described thus: qHTS assay to identify small molecule agonists of H2AX (AID 1224845; active = well fitted activation curve with a large enough effect in the signal ratio in the repeat runs, not every such curve was filed as active; the % refers to the signal ratio). A digest of the protocol: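 Wild-type CHO-K1 cells plated overnight, then exposed 3 hr at 37C to compounds at 15 concentrations (0.76% DMSO). Lysed, then HTRF anti-pH2AX(S139)-cryptate/anti-H2AX-d2 detection after 24 hr at room temperature; emissions 665 and 620 nm.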
(In general: Quantitative high-throughput screening tests each substance at several concentrations.)

The nature of test [3]: qHTS assay to identify small molecule agonists of the hypoxia (HIF-1) signaling pathway (AID 1224846; active = well fitted activation curve with a large enough effect in the signal ratio in the repeat runs, not every such curve was filed as active; the % refers to the signal ratio). A digest of the protocol: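 In ME-180 cells bearing an HRE-bla construct, 17 h treatment with DMSO-dissolved compounds at 37C was followed by CCF4-AM loading to quantify reporter induction.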
Test [4] in a line: qHTS assay to identify small molecule agonists of H2AX - cell viability counter screen (AID 1224847; calls by dose curve; note: top concentration of the series differs between compounds; nearly all actives have a fitted effect of over 30% in size). Put shortly:
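Cells plated first: CHO-K1, 1000 per well in 10% FBS medium, incubated overnight at 37C. Then 15-point compound titration added (final DMSO 0.76%) for 3 hr. Finally CellTiter-Glo added and luminescence read.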

Test [5] is described as follows: qHTS RealTime-Glo MT Cell Viability Assay in HepG2 cells - 24 hour (AID 1224867). Note: nearly all actives have a fitted effect of over 50% in size. Put shortly: (§1)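 qHTS, HepG2, 600 cells/well, RealTime-Glo (NanoLuc + prosubstrate) added with cells; 5 h preincubation; DMSO compound addition; 37 C; luminescence at 0/8/16/24/32/40 h.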
Test [6] can be described thus: qHTS RealTime-Glo MT Cell Viability Assay in HEK293 cells - 32 hour (AID 1224868). Note: top concentration of the series differs between compounds; nearly all actives have a fitted effect of over 50% in size. A digest of the protocol: (§2)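 Assay medium contained NanoLuc luciferase plus cell-permeant prosubstrate, added with HEK293 cells at 600 cells/well. After 5 h at 37 C/5% CO2 compounds were added; plates stayed at 37 C for 40 h with serial luminescence reads.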
Test [7] can be described thus: A CellTox Green Cytotoxicity Assay to monitor cytotoxicity in HEK293 cells - 0 hour (AID 1224869). Note: nearly all actives have a fitted effect of over 50% in size. Note: potency is the fitted concentration of half-maximal effect. Put shortly:
(§3)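 Homogeneous no-lysis format: HEK293 cell suspension mixed with CellTox Green reagent, seeded, incubated 5 h at 37 C/5% CO2, then dosed by pintool with compound in DMSO.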

The nature of test [8]: qHTS RealTime-Glo MT Cell Viability Assay in HepG2 cells - 40 hour (AID 1224870). Note: nearly all actives have a fitted effect of over 50% in size. Put shortly: (§4)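 HepG2 cells mixed with RealTime-Glo MT reagents (NanoLuc plus cell-permeant prosubstrate) were seeded at 600 cells/well, incubated 5 h at 37 C/5% CO2, then pinned with compounds in DMSO; nonlytic luminescence tracked viability during 40 h treatment.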
Test [9] in a line: qHTS RealTime-Glo MT Cell Viability Assay in HEK293 cells - 16 hour (AID 1224872). Put shortly: as §2
Test [10] is described as follows: qHTS RealTime-Glo MT Cell Viability Assay in HepG2 cells - 8 hour (AID 1224873). Note: nearly all actives have a fitted effect of over 55% in size. A digest of the protocol: as §4
Test [11] can be described thus: qHTS RealTime-Glo MT Cell Viability Assay in HEK293 cells - 40 hour (AID 1224874). Note: nearly all actives have a fitted effect of over 50% in size. To be noted: RealTime-Glo luminescence; max response: stronger effect = lower value. Put shortly: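 Measured as luminescence from the same continuously cultured HEK293 wells at successive time points (0, 8, 16, 24, 32, 40 h) after compound addition. Reagent present from seeding; dosing at 5 h; incubation 37 C.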

Test [12] can be described thus: A CellTox Green Cytotoxicity Assay to monitor cytotoxicity in HEK293 cells - 24 hour (AID 1224875). Note: nearly all actives have a fitted effect of over 45% in size. Note: potency is the fitted concentration of half-maximal effect. Put shortly:
as §3

Test [13] can be described thus: A CellTox Green Cytotoxicity Assay to monitor cytotoxicity in HepG2 cells - 16 hour (AID 1224876). Note: nearly all actives have a fitted effect of over 45% in size. Note: potency is the fitted concentration of half-maximal effect. A digest of the protocol:
(§5)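 Fluorescent DNA-binding dye, 600 HepG2 cells/well, 5 h preincubation then compound in DMSO; same plates read at 0–40 h, 37 C.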

A short description of test [14]: qHTS RealTime-Glo MT Cell Viability Assay in HepG2 cells - 32 hour (AID 1224877). Note: nearly all actives have a fitted effect of over 55% in size. Put shortly: as §1
Test [15] can be described thus: A CellTox Green Cytotoxicity Assay to monitor cytotoxicity in HepG2 cells - 24 hour (AID 1224878). Note: nearly all actives have a fitted effect of over 45% in size. A digest of the protocol: as §5
The nature of test [16]: A CellTox Green Cytotoxicity Assay to monitor cytotoxicity in HepG2 cells - 40 hour (AID 1224879). Note: nearly all actives have a fitted effect of over 40% in size. Note: potency is the fitted concentration of half-maximal effect. A digest of the protocol: as §5
Test [17] can be described thus: A CellTox Green Cytotoxicity Assay to monitor cytotoxicity in HEK293 cells - 40 hour (AID 1224871). Note: nearly all actives have a fitted effect of over 45% in size. Note: potency is the fitted concentration of half-maximal effect. Put shortly:
as §3

The nature of test [18]: qHTS assay to identify small molecule agonists of the hypoxia (HIF-1) signaling pathway - cell viability counter screen (AID 1224844; calls by dose curve; note: nearly all actives have a fitted effect of over 50% in size). A digest of the protocol: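 Same wells as the HIF-1 reporter screen; ME-180 cells carrying HRE-bla, 17 hr treatment at 37C; CellTiter-Glo luminescence read after 30 min at room temperature.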
A short description of test [19]: qHTS assay to identify small molecule antagonists of the estrogen related receptor (ERR) signaling pathway from Tox21 library (AID 1224848). Note: nearly all actives have a fitted effect of over 50% in size. Put shortly:
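Tox21 10K compounds in DMSO tested for ERR pathway antagonism in NTP's ERR cell line; 18 h, 37 C exposure; ONE-Glo luminescence.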

A short description of test [20]: qHTS assay to identify small molecule agonists of the estrogen related receptor (ERR) signaling pathway from Tox21 library (AID 1224849; calls by dose curve; note: nearly all actives have a fitted effect of over 15% in size). The note with it: ERR reporter cell line, ONE-Glo luciferase, 18 h; at 92.4 µM (top of the series) unless noted. A digest of the protocol: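 Reporter cells (ERR, NTP source) treated with Tox21 10K compounds 18 h, 37 C. Readout: ONE-Glo luminescence, 30 min RT.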

SMILES strings stand for the structures. Values without a mark were called inactive. Records with an inconclusive call do not appear. Calls of active or inactive are those of the source. Unless noted, calls come from the whole dose curve; as a rule, active = well fitted curve in the direction sought with a large enough effect in the repeat runs; inconclusive = weak or mixed curves; inactive = no such curve, though single readings can be large; an effect the other way counts as inactive or inconclusive.
% is set by controls: 0 for no effect and ±100 for the full control effect.

Thyrotropin receptor (Homo sapiens), sequence (P16473 whole entry, looked up): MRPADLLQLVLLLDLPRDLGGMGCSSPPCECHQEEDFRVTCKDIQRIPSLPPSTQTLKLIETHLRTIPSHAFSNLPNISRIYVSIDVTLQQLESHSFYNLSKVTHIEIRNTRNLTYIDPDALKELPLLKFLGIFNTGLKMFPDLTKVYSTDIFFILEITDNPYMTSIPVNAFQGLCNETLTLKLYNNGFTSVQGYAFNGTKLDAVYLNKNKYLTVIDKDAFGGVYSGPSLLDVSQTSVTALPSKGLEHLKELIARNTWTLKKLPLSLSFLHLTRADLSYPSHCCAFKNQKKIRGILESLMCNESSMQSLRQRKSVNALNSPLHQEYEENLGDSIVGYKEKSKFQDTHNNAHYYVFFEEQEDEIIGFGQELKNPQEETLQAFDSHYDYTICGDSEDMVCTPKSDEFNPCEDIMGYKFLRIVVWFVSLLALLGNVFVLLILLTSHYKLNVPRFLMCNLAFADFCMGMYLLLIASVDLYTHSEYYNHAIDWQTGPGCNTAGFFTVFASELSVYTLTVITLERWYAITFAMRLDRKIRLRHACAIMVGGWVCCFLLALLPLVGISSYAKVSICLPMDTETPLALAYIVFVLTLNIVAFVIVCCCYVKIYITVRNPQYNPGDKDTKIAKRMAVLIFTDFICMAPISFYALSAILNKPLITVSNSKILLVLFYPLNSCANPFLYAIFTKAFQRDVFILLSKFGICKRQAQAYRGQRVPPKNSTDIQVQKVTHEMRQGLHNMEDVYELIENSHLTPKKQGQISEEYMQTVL

`O=C(C1CCCCC1)N1CC(=O)N2CCCc3ccccc3C2C1` (stereo not given): the Potency entry in test [1], in test [2], in [4], in test [6], in test [7] and in [8] was “inactive” in each case. Moreover, the Potency result in [9], in test [12], in [13], in test [14], in [15] and in test [16] was “inactive” each time. Moreover, the result in test [3], in [5] and in [10] was inactive. Also, the max response in test [11] was -23.1%.
With `COc1cccc([C@H](O)C2CCN(CCc3ccc(F)cc3)CC2)c1OC`, the Potency entry in test [1], in [2], in [4], in [7], in test [8] and in [17] was “inactive” each time. Further, the Potency entry in test [12], in test [13], in [14] and in test [15] was “inactive” each time. Further, the result in test [3], in test [5] and in [10] was inactive.
In the case of `FC1(F)C(F)(F)C(F)(F)C2(F)C(F)(C1(F)F)C(F)(F)C(F)(F)C1(F)C(F)(F)C(F)(F)C(F)(F)C(F)(F)C12F` (stereo not given), the Potency entry in test [1], in test [18], in test [4], in test [6], in test [7] and in [8] was “inactive” throughout. For the same compound, the Potency result in [17], in [9], in test [12], in test [13], in test [14] and in test [15] was “inactive” throughout. The Potency entry in [16] is “inactive”. The outcome in test [3] and in test [10] was inactive. Moreover, in test [11], the max response was 0.279%.
`CCCCCCC/C=C/C=O`: the Potency entry in test [1], in test [18], in test [4], in test [6], in test [7] and in [8] was “inactive” throughout. Besides, the Potency result in test [17], in test [9], in [12], in test [13], in test [14] and in [15] was “inactive” in each case. For the same compound, the Potency entry in [16] was “inactive”. Further, the result in test [3] and in [10] was inactive. The max response in [11] is 6.61%.
Take `O=C1C=CCCC1`: the Potency entry in test [1], in test [2], in test [4], in [6], in [8] and in test [17] was “inactive” each time. Further, the Potency entry in test [9], in [12], in test [13], in test [14], in test [15] and in test [16] was “inactive” throughout. For the same compound, the outcome in test [3], in [5] and in test [10] was inactive. Further, the max response in test [11] is -0.315%.
With `CCCCCCCCCC(C)C=O` (stereo not given), the Potency result in [1], in test [2], in test [6], in [9] and in [14] was “inactive” in each case. The call in [3] and in test [10] was inactive. Besides, the Potency in test [7] was 24.5 µM (active); in [17], 19.5 µM (active); in [12], 21.9 µM (active); in test [13] it was 24.5 µM (active); in test [16] it was 24.5 µM (active). Also, the max response in [11] was 12%.
As to `CCC(=O)O[C@]1(C(=O)COC)[C@@H](C)C[C@H]2[C@@H]3CCC4=CC(=O)C=C[C@]4(C)C3(F)[C@@H](O)C[C@@]21C` (stereo not given in full), the Potency entry in test [1], in [2], in [4], in test [19], in test [6] and in [7] was “inactive” in each case. Besides, the Potency result in [8], in test [17], in [9], in test [12], in test [13] and in test [14] was “inactive” each time. The Potency entry in [15] and in [16] was “inactive” throughout. Moreover, the compound was classed as inactive in test [3], in test [5] and in [10]. For the same compound, in test [20], the activity change, positive = activation is -12.4% [at 42.5 µM]. Besides, the max response in [11] was -19.2%.
`Cc1ccc2ccccc2c1[N+](=O)[O-]`: the Potency entry in test [1], in [18], in test [6], in [7], in test [8] and in test [17] was “inactive” each time. The Potency entry in [9], in [12], in test [13], in test [14], in test [15] and in test [16] was “inactive” throughout. Besides, the call in test [3], in test [5] and in [10] was inactive. Besides, the max response in test [11] is 5.94%.
